Only some compounds are listed: those with a hit (about 7.3% of all), similar ones and a draw of the others.
Rab9 prom act: qHTS Assay for Rab9 Promoter Activators | Huh7 Rab9 promoter-luciferase reporter, luminescence, 24 h | Potency, µM (titrated, usually from 9.22 µM), usual class: activators | actives 2.8% (n = 320,000) | AID 485297, 2010; also: nearly all actives have a fitted effect of over 60% in size
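Luciferase signal after 10 min detection reagent at ambient indicates Rab9 promoter upregulation; stably transfected Huh7 cells were treated 24 h with compound in DMSO at 37 °C, 5% CO2.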
FLuc modulator: qHTS profiling assay for firefly luciferase inhibitor/activator using purifed enzyme and Km concentrations of substrates (counterscreen for miR-21 project) | actives 6.9% (n = 360,000) | Potency, µM (series often up to 57.5 µM), hits mostly inhibitors | purified FLuc, Km substrates, luminescence inhibition | Luciferin 4-monooxygenase (Photinus pyralis), P08659; also: nearly all actives have a fitted effect of over 55% in size
Target sequence (P08659 whole entry, looked up): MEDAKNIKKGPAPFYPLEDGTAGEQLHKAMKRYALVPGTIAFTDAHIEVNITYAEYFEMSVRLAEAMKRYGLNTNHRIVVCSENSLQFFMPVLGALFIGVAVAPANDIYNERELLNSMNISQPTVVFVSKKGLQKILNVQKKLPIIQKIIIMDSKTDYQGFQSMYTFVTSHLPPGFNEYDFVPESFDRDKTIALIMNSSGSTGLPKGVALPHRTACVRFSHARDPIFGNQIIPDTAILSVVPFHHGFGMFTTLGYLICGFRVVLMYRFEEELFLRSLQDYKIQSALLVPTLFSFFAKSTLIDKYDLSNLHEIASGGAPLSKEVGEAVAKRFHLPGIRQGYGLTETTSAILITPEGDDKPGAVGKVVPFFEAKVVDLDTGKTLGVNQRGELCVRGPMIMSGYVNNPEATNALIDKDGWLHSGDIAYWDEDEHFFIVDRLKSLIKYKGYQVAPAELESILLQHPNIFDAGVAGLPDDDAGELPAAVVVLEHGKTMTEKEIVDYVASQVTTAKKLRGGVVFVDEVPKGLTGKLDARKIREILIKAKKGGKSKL
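Biochemical qHTS of compounds, final roughly 60 µM downward over six points, against 10 nM purified firefly luciferase using Km concentrations of substrates (10 uM D-luciferin, 10 uM ATP) in Tris acetate pH 7.5 buffer; luminescence output.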
KinaseGlo FLuc: Counterscreen for Luciferase (Kinase-Glo TM) Inhibition. Kinase-Glo luciferase, ATP luminescence, 8 min. actives 0.28% (n = 200,000). Luciferin 4-monooxygenase (Photuris pensylvanica), Q27757. Potency, µM (highest dose often 38.3 µM), most hits filed as inhibitors. AID 1379, 2008; also: nearly all actives have a fitted effect of over 60% in size
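Substrate mix (final 50 mM imidazole pH 7.2, 50 mM KCl, 7 mM MgCl2, 10 uM ATP, 0.01% Tween 20, 0.05% BSA) plus pin-tool compound, then Kinase-Glo detection mix; 8 min ambient, luminescence read.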
ELG1 genotox: qHTS screen for small molecules that induce genotoxicity in human embryonic kidney (HEK293T) cells expressing luciferase-tagged ELG1 | HEK293T ELG1-luciferase reporter, luminescence, 16 h | actives 1.3% (n = 330,000) | Potency, µM (series often up to 46 µM), actives largely listed as activators; also: nearly all actives have a fitted effect of over 60% in size
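16 hr compound incubation (37 °C, 5% CO2) of HEK293T cells carrying luciferase-tagged ELG1; luciferase then measured by ONE-Glo luminescence after 30 min at RT.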
SMN2 splice up: qHTS Assay for Enhancers of SMN2 Splice Variant Expression; HEK293 SMN2-luciferase splicing reporter, luminescence, 30-36 h; Potency, µM (titrated, usually from 46.1 µM), actives largely listed as activators; actives 2.8% (n = 210,000); AID 1458, 2008; also: nearly all actives have a fitted effect of over 55% in size
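HEK293 cells carry an SMN2 minigene-luciferase reporter in which exon 7 inclusion puts luciferase in frame. Cells were seeded at 2000 cells/well, attached for 10-12 hours, then exposed to compounds for 30-36 hours at 37C before ONE-Glo luminescence.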
NPC1 prom act: qHTS Assay for NPC1 Promoter Activators | Huh7 NPC1 promoter luciferase reporter, 24 h | Potency, µM (top dose mostly 9.22 µM), actives largely listed as activators | actives 2.4% (n = 320,000) | AID 485313, 2010; also: nearly all actives have a fitted effect of over 60% in size
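Luciferase expression driven by the NPC1 promoter was measured in stably transfected Huh7 cells after a 24 h compound incubation, using a luciferase reagent and a luminescence read.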
Each line names hits and unclear results; the compound was inactive in the other large screens. Calls follow the shape of the dose curve; as a rule, active = well fitted curve in the direction sought with a large enough effect; inconclusive = small, poorly fitted or top-dose-only effect, or another doubt; inactive = no such curve, though single readings can be large; an effect the other way counts as inactive or inconclusive.

Cc1ccc(N(Cc2cccs2)C(=O)COc2ccccc2[N+](=O)[O-])cc1	none (no result: Rab9 prom act, KinaseGlo FLuc, ELG1 genotox, SMN2 splice up, NPC1 prom act)
Cc1cccc(NC(=O)CSc2nnc(NC(=O)C3CC3)s2)c1C	none (no result: KinaseGlo FLuc, SMN2 splice up)
COc1ccc2oc(=O)c(C(=O)N3CCN(c4ccc(C)cc4)CC3)cc2c1	none (no result: Rab9 prom act, KinaseGlo FLuc, ELG1 genotox, NPC1 prom act)
O=C(Nc1ccccc1C(F)(F)F)n1ncc2cc(Cl)ccc21	none (no result: Rab9 prom act, KinaseGlo FLuc, ELG1 genotox, SMN2 splice up, NPC1 prom act)
COc1ccccc1NC(CC(=O)c1ccccc1)C(=O)OCC(=O)c1ccc(C)cc1 (stereo unspecified)	FLuc modulator 3.38µM, ELG1 genotox 2.31µM, SMN2 splice up 8.91µM
O=C(c1ccc2c3n(nc2c1)-c1ccc(Cl)cc1CO3)N1CCCCC1	Rab9 prom act 1.78µM, FLuc modulator 5.36µM, ELG1 genotox inconclusive, NPC1 prom act 2.24µM (no result: KinaseGlo FLuc, SMN2 splice up)
CCc1ccc(/C=C2\SC(=S)N(CCCC(=O)Nc3ccccc3C(=O)O)C2=O)cc1	FLuc modulator inconclusive (no result: KinaseGlo FLuc, SMN2 splice up)
COc1ccc(-c2cc(=O)c3c(O)c(OC)c(O)cc3o2)cc1	Rab9 prom act 3.55µM, FLuc modulator 0.269µM, ELG1 genotox 1.83µM, NPC1 prom act 3.16µM (no result: KinaseGlo FLuc, SMN2 splice up)
COc1ccc(N/C=C\C(=O)c2ccc(C)cc2)cc1OC	Rab9 prom act 3.5µM, FLuc modulator 5.4µM, ELG1 genotox inconclusive, NPC1 prom act inconclusive
CCN1C(=O)c2ccccc2S(=O)c2ccc(C(=O)N3CCN(c4ccc(F)cc4)CC3)cc21 (stereo unspecified)	none (no result: Rab9 prom act, KinaseGlo FLuc, ELG1 genotox, NPC1 prom act)
COc1ccc(C(=O)c2c(O)cc(-c3ccc(OC)cc3)oc2=O)cc1	FLuc modulator 16.9µM
O=C(NNS(=O)(=O)c1cccc(Cl)c1)c1cc(-c2ccc(F)cc2)nc2ccccc12	FLuc modulator 19µM
Cn1c2ccccc2c(=O)c2ccc(-c3ccc4c(c3)OCO4)cc21	Rab9 prom act 1.12µM, FLuc modulator 3.01µM, ELG1 genotox inconclusive, NPC1 prom act 1.26µM (no result: KinaseGlo FLuc, SMN2 splice up)
CCc1ccc(CNC(=O)CCc2c(C)nn(-c3ccc(N4CCCCC4)nn3)c2C)cc1	none (no result: Rab9 prom act, KinaseGlo FLuc, ELG1 genotox, SMN2 splice up, NPC1 prom act)
Cc1ccccc1C1CC(=O)Oc2ccc(O)cc21 (stereo unspecified)	none (no result: Rab9 prom act, FLuc modulator, ELG1 genotox, SMN2 splice up, NPC1 prom act)
COC(=O)c1cc(/C=C/c2ccccc2)on1	FLuc modulator inconclusive
O=C(Nc1cccc(Cl)c1)Nc1ccccc1C(=O)O	Rab9 prom act 0.13µM, FLuc modulator 0.85µM, ELG1 genotox inconclusive, NPC1 prom act 0.56µM (no result: KinaseGlo FLuc, SMN2 splice up)
COc1ccc(-n2cc(CNCc3cccnc3)c(-c3cccc(F)c3)n2)cc1	FLuc modulator 9.5µM (no result: SMN2 splice up)
COc1c(N2C[C@@H]3CCCN[C@H]3C2)c(F)cc2c(=O)c(C(=O)O)cn(C3CC3)c12	none (no result: Rab9 prom act, FLuc modulator, ELG1 genotox, NPC1 prom act)
O=C(O)c1ccc(N/N=C/c2ccncc2)cc1	Rab9 prom act inconclusive, FLuc modulator 8.5µM, NPC1 prom act inconclusive (no result: KinaseGlo FLuc, SMN2 splice up)
COc1cccc(C(=O)Nc2nc3ccccc3[nH]2)c1	Rab9 prom act 0.708µM, FLuc modulator 0.757µM, KinaseGlo FLuc 12.6µM, ELG1 genotox 0.366µM, SMN2 splice up inconclusive, NPC1 prom act 0.562µM
CC1CC(C)(C)NC(=S)N1CCCC(=O)Nc1ccc2c(c1)OCCO2 (stereo unspecified)	Rab9 prom act inconclusive, FLuc modulator 27µM, ELG1 genotox inconclusive
O=C(CSc1nc2ccccc2c(=O)n1Cc1ccco1)NCc1ccco1	none
Nc1c(N=Nc2ccccc2F)c(=O)[nH]n1-c1ccccc1	Rab9 prom act inconclusive, FLuc modulator 3.79µM, ELG1 genotox inconclusive, NPC1 prom act inconclusive
CC(=O)c1cccc(NC(=O)Cn2c(=O)oc3cc(S(=O)(=O)NC4CCCC4)ccc32)c1	none (no result: Rab9 prom act, KinaseGlo FLuc, ELG1 genotox, NPC1 prom act)
C/C(=N/Nc1ccc2ccccc2n1)c1ccccc1O	SMN2 splice up inconclusive (no result: Rab9 prom act, FLuc modulator, ELG1 genotox, NPC1 prom act)
COc1cccc(-c2noc(-c3cccnc3)n2)c1	Rab9 prom act 2.51µM, FLuc modulator 5.36µM, ELG1 genotox inconclusive, SMN2 splice up 20µM, NPC1 prom act 3.55µM
CCOc1nc(NCc2ccco2)nc(Nc2ccccc2F)n1	ELG1 genotox inconclusive, SMN2 splice up 7.1µM
COc1ccc(CC(=O)Nc2cccc(-c3nnc(-c4ccco4)o3)c2)cc1	none

Screens deposited in PubChem BioAssay by National Center for Advancing Translational Sciences (NCATS).
